Source: ChEMBL document CHEMBL1157539, “Thousands of chemical starting points for antimalarial lead identification” (Nature, 2010)

Key:
Assay type in all cases: functional
Plasmodium falciparum [1] = assay: GSK_TCMDC: Inhibition of Plasmodium falciparum 3D7 in whole red blood cells, using parasite LDH activity as an index of growth. Test compounds present at 2uM
Plasmodium falciparum [2] = assay: GSK_TCMDC: Inhibition of Plasmodium falciparum Dd2 in whole red blood cells, using parasite LDH activity as an index of growth. Test compounds present at 2uM
HepG2 = assay: GSK_TCMDC: Percent inhibition of human HepG2 cell line. Test compounds present at 10uM.

SMILES | Inhibition (Plasmodium falciparum [1]) [%] | Inhibition (Plasmodium falciparum [2]) [%] | Inhibition (HepG2) [%]
COc1cc2nc(N3CCC(CNC(=O)c4ccc(-c5ccc(O)cc5)cc4)CC3)nc(N)c2cc1OC.O=C(O)C(F)(F)F | 100 | 78 | 34
O=C(Nc1ccc2c(c1)CCN2C1CCN(Cc2ccc(C(F)(F)F)cc2F)C1)c1ccco1 (stereo not given) | 91 | 94 | 9
CC=Cc1cc(Cc2c[nH]c(=N)[nH]c2=N)cc(CCC)c1OC | 97 | 1 | 16
Cc1cccc2nc(-c3ccc(-c4ccc(NC(=O)C(C)CN(C)C)cc4)cc3)[nH]c12 (stereo not given) | 99 | 99 | 18
Cc1cccc(-c2ccc3c(c2)CC(NCc2cccc(-n4ccnc4)c2)C3)c1 (stereo not given) | 100 | 49 | 11
N=C(N)c1ccc(NCc2cccc(C(=O)O)c2)cc1.O=C(O)C(F)(F)F | 84 | 79 | 7
CC1CCC2(CC1)N=C(N)N=C(N)N2OCc1cc2ccccc2c2ccccc12 (stereo not given) | 97 | 41 | 27
Cl.Oc1cccc(Nc2ccnc3cc(-c4ccccn4)ccc23)c1 | 96 | 98 | 24
O=C(NC(=S)Nc1cc(C(F)(F)F)cc(C(F)(F)F)c1)c1ccc(Cl)cc1 | 96 | 99 | 31
O=C(NCCN1CCCC1)c1ccc(-c2cccc(-c3nc4cc(F)ccc4[nH]3)c2)cc1 | 100 | 2 | 29
O=C(Nc1ccc(-c2ccc(-c3nc4ccccc4[nH]3)s2)cc1)Nc1ccc(Cl)c(Cl)c1 | 100 | 99 | 89
COc1ccc(CNCc2ccccc2)cc1-c1cccc(S(=O)(=O)NCCN2CCCC2)c1.O=C(O)C(F)(F)F | 98 | 36 | 37
CN1CCN(c2ccc3nccc(CCN4CCC(NCc5ccc6c(n5)NC(=O)CO6)CC4)c3n2)CC1.Cl | 97 | 3 | 9
CCc1cc(=O)[nH]c(-n2nc(C)cc2NC(=O)CC(c2ccccc2)c2ccccc2)n1 | 92 | 75 | 37
O=C(O)C(F)(F)F.c1cc(-c2ccc(CNCCCn3ccnc3)cc2)cc(-c2nc3ccccc3[nH]2)c1 | 100 | 100 | 17
Cl.c1ccc(Oc2ccc(Nc3ccnc4cc(-c5ccc(CN6CCNCC6)o5)ccc34)cc2)nc1 | 100 | 99 | 7
CC1(C)N=C(N)N=C(N)N1c1cc(Cl)c(Cl)c(Cl)c1.CCS(=O)(=O)O | 93 | 31 | 68
FC(F)(F)c1ccc2[nH]c(-c3ccc(-c4cccc(CNCc5ccccc5)c4)s3)nc2c1.O=C(O)C(F)(F)F | 100 | 83 | 15
COc1ccc(NC(=O)/C=C/c2ccccc2Cl)cc1OCCN1CCC(N2CCCC2)CC1.O=C(O)C(=O)O | 100 | 23 | 22
COc1ccc(C2CCN(CCCCNC(=O)c3ccc(NC(=O)c4ccc(Cl)cc4)cc3)CC2)cc1Cl | 97 | 75 | 28

SMILES | Inhibition (Plasmodium falciparum [1]) [%] | Inhibition (Plasmodium falciparum [2]) [%] | Inhibition (HepG2) [%]
CC(=O)N1N=C(c2ccccc2)Sc2c1nc(-c1ccc(Cl)cc1)n2C(C)=O | 94 | 18 | 0
CC(C)CCCC(C)(C)NC[C@@H](O)[C@H](Cc1ccccc1)NC(=O)c1cc(NC(C)C)cc(N2CCCCS2(=O)=O)c1F.O=CO | 98 | 99 | 11
Oc1nc(Cc2ccccc2)nc2ccc(Cl)cc12 | 92 | 76 | 13
O=C(Nc1ccc2[nH]c(-c3ccccc3)nc2c1)c1cc(-c2ccc3c(c2)OCCO3)n[nH]1.O=C(O)C(F)(F)F | 100 | 75 | 58
Cc1ccc(O)cc1Nc1ccnc2cc(-c3csc(CN4CCN(C)CC4)n3)ccc12 | 100 | 77 | 6
N=C(N)Nc1nc(-c2cccc(NC(=O)NCc3ccc(OC(F)(F)F)cc3)c2)cs1 | 100 | 26 | 0
COc1ccc(C2N=C(N)N=C(N)N2OCc2ccccc2)cc1OC.Cl (stereo not given) | 95 | 2 | 1
COc1cc(F)c2ncc(Cl)c(CCN3CCC(NCc4ccc5c(c4)NC(=O)CS5)CC3)c2c1.Cl | 100 | 85 | 27
COc1ccc2nccc(N(C)CC3(O)CCN(CCc4ccc5c(c4)NC(=O)CS5)CC3)c2n1.Cl | 91 | 67 | 10
O=C(NCCCN1CCCC1=O)NCc1ccccc1 | 99 | 4 | 8
COc1ccc2ncc(F)c(CCN3CC(O)C(CNCc4ccc5c(c4)OCCO5)C3)c2n1.Cl (stereo not given) | 94 | 35 | 18
COc1ccc(Cl)cc1N1CCN(CCCNC(=O)c2ccc(-c3nc4cc(Cl)c(F)cc4[nH]3)s2)CC1 | 100 | 98 | 12
COc1ccc(-c2cccc(NC(=O)c3cccc(C#N)c3)c2)cc1CN1CCNCC1.O=C(O)C(F)(F)F | 100 | 15 | 27
CN(C)C(CNC(=O)c1cc(-c2ccncc2)c(-c2ccc(NC(=O)Nc3ccccc3)cc2)o1)c1ccccc1.O=C(O)C(F)(F)F (stereo not given) | 100 | 96 | 19
Cc1nc(C(=O)N2CCCC[C@H]2CNC(=O)c2ccc(-c3ccc(N4CCCC4=O)cc3C)cc2)c(-c2ccc(F)cc2)s1 | 98 | 94 | 6
O=C(Cn1c(CCc2cccc(F)c2F)cc(=O)c2cccnc21)N(CCn1ccnc1)Cc1ccc(-c2ccc(C(F)(F)F)cc2)cc1 | 99 | 62 | 39
CNCCCn1c(N(C)C)nc2cc(-n3cnc4cc(-c5ccc(Cl)cc5)sc4c3=O)ccc21.O=C(O)C(F)(F)F | 86 | 27 | 39
COc1ccccc1C(=O)Nc1ccc(Nc2nc(C)cc(N(C)C)n2)cc1 | 100 | 76 | 1
CCc1cn2c3c(cc(C(=O)N[C@@H](Cc4cc(F)cc(F)c4)[C@H](O)CNC4CC4)cc13)N(C)S(=O)(=O)CC2.O=CO | 100 | 99 | 3
COC(=O)c1cc2cccc(NC[C@@H](C)NC[C@H](O)c3cccc(Cl)c3)c2[nH]1 | 98 | 99 | 0

SMILES | Inhibition (Plasmodium falciparum [1]) [%] | Inhibition (Plasmodium falciparum [2]) [%] | Inhibition (HepG2) [%]
CC(=O)Nc1nc(C(=O)Nc2ccc(-c3ccc(-c4nc5cccc(C)c5[nH]4)cc3)cc2)cs1 | 100 | 53 | 42
CCN(CC)CCN(Cc1ccc(-c2ccc(C(F)(F)F)cc2)cc1)C(=O)Cn1cc(Cc2cnn(C)c2)c(=O)nc1/C=C/c1cccc(F)c1F.O=C(O)C(O)C(O)C(=O)O | 95 | 98 | 11
CCN(CC)CCNC(=O)c1ccc(Nc2ncc([N+](=O)[O-])c(Nc3ccccc3OC)n2)cc1.Cl | 97 | 58 | 59
CNC(=O)NC1CCN(Cc2c(-c3cccs3)nc3ccccc3c2C(=O)N[C@@H](C)C2CCCCC2)CC1 | 99 | 97 | 5
CC(C)COc1ccc(Cl)cc1Cc1ccc(-c2nc3cc(CCN4CCCC4)ccc3[nH]2)o1.Cl | 100 | 94 | 34
O=C(/C=C/c1ccc(Cl)c(Cl)c1)NC1CCC(CN2CCC(c3nc4cccnc4[nH]3)CC2)CC1 (stereo not given) | 100 | 2 | 7
OCC1CCN(Cc2cccc(C#Cc3cc4ncnc(Nc5ccc(OCc6cccc(F)c6)c(Cl)c5)c4s3)n2)CC1 | 99 | 95 | 41
Clc1ccc2c(NCc3ccccc3)ccnc2c1 | 100 | 100 | 40
COc1ccc(-c2cccc(NC(=O)c3ccc(C#N)cc3)c2)cc1CN1CCN(C)CC1.O=C(O)C(F)(F)F | 93 | 2 | 24
CCCC(C)Nc1nc(C)cc(N[C@@H](CC(C)C)C(=O)NCCOc2ccccc2)n1.O=C(O)C(F)(F)F (stereo not given in full) | 93 | 28 | 15
COC(=O)c1cc(/C(C)=N/Nc2nc3ccccc3[nH]2)ccc1O | 100 | 75 | 9
CCNC(=O)c1cc(S(=O)(=O)N2CCN(c3ccccn3)CC2)cs1 | 97 | 94 | 7
Cl.N=C(N)NCCCN(Cc1ccccc1)c1ccccc1 | 100 | 97 | 0
Cl.O=C(Nc1ccc(Cl)c(Cl)c1)N1CCc2ccc(OCCCN3CCCCC3)cc2CC1 | 92 | 0 | 27
CN(CC1CCC(NC(=O)/C=C/c2ccc(Cl)c(Cl)c2)CC1)C1CCC(c2c[nH]c3ccccc23)CC1 (stereo not given) | 99 | 53 | 53
CSc1sc(NC(=O)Nc2cccc(C(F)(F)F)c2)cc1C#N | 99 | 46 | 27
CC(O)C1CCCCN1C(=O)c1cccc(-c2cccc(-c3nc4ccccc4[nH]3)c2)c1 (stereo not given) | 99 | 76 | 20
Cc1cc(=O)c2cc(Oc3cccc(OC(F)(F)F)c3)ccc2[nH]1 | 90 | 80 | 9
CCC(=O)c1ccc(-c2ccc(=O)n(CC(=O)N(CCN(CC)CC)Cc3ccc(-c4ccc(C(F)(F)F)cc4)cc3)n2)cc1 | 98 | 67 | 91
Brc1ccc(Nc2nc3ccccc3nc2Nc2ccc(Br)cc2)cc1 | 100 | 100 | 18
